Results filed as inconclusive are left out. The source made the active and inactive calls. Unless noted, calls follow the shape of the full dose curve.
Key:
[1] = qHTS for Inhibitors of the Functional Ribonucleoprotein Complex (vRNP) of Lassa (LASV) Arenavirus: LASV Primary Screen - GLuc reporter signal (AID 1347082; calls by dose curve; tested in HEK293 reporter line; also: nearly all actives have a fitted effect of over 60% in size; as to activity change, negative = inhibition: series mostly up to about 57 µM)
[2] = qHTS for Inhibitors of the Functional Ribonucleoprotein Complex (vRNP) of Lassa (LASV) Arenavirus: Viability assay - alamar blue signal for LASV Primary Screen (AID 1347083; calls by dose curve; tested in HEK293 reporter line; also: nearly all actives have a fitted effect of over 80% in size; as to activity change, negative = reduced viability: series mostly up to about 57 µM)
[3] = qHTS for Inhibitors of the Functional Ribonucleoprotein Complex (vRNP) of Lymphocytic Choriomeningitis Arenaviruses (LCMV): Viability assay - alamar blue signal for LCMV Primary Screen (AID 1347085; calls by dose curve; tested in HEK293 reporter line; also: nearly all actives have a fitted effect of over 80% in size; as to activity change, negative = lower viability: series mostly up to about 57 µM)
[4] = molecular target: Nucleoprotein (Lymphocytic choriomeningitis virus (strain Armstrong)) (UniProt P09992); assay: qHTS for Inhibitors of the Functional Ribonucleoprotein Complex (vRNP) of Lymphocytic Choriomeningitis Arenaviruses (LCMV): LCMV Primary Screen - GLuc reporter signal (AID 1347086); also: nearly all actives have a fitted effect of over 70% in size; as to activity change, negative = inhibition: series mostly up to about 57 µM
% is scaled to controls: 0 for no effect and ±100 for the full control effect; potency is read from the fitted curve at half-maximal effect.

Chain of Nucleoprotein (Lymphocytic choriomeningitis virus (strain Armstrong)) (P09992 whole entry, looked up): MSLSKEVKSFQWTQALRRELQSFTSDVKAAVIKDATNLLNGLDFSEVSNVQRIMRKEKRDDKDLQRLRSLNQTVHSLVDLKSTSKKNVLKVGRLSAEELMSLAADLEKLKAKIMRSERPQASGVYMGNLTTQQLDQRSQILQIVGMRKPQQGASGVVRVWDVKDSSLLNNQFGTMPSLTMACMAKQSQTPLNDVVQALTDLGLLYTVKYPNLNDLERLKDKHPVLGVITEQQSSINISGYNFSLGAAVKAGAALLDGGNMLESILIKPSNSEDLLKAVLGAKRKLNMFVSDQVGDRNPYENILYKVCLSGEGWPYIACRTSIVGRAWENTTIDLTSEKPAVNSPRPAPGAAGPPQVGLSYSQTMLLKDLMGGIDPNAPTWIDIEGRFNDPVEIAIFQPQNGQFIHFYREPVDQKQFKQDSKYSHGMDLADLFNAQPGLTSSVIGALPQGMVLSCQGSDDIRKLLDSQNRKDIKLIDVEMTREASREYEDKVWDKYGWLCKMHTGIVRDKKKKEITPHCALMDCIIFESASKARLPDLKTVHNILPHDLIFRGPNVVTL

COc1cc2nc(-c3cc(F)ccc3O)nc(N[C@@H]3CNC[C@@H]3C(C)(C)O)c2cc1OC
active: Potency [1] 1370 nM | Potency [2] 1090 nM | Potency [3] 8630 nM

C/C(=N/N=C(\C)c1ccccc1O)c1ccccc1O
inactive: Potency [1] | Potency [2] | Potency [3] | Potency [4]

COc1cccc2c1C(=O)c1c(O)c3c(c(O)c1C2=O)C[C@@](O)(C(=O)CO)C[C@H]3O[C@H]1C[C@H](N)[C@H](O)[C@H](C)O1
active: Potency [1] 13700 nM | Potency [2] 1090 nM | Potency [3] 863 nM

CCC12CCCN3CCC4(C(=C(C(=O)OC)C1)Nc1ccccc14)C32 (stereo not given)
inactive: Potency [1] | Potency [2] | Potency [3]

COc1ccc(-c2cc(=O)c3c(O)cc(O)c(-c4cc(-c5cc(=O)c6c(O)cc(OC)cc6o5)ccc4OC)c3o2)cc1
inactive: Potency [1] | Potency [2]

Cc1c(O)cccc1C(=O)N[C@@H](CSc1ccccc1)[C@H](O)CN1C[C@H]2CCCC[C@@H]2C[C@@H]1C(=O)NC(C)(C)C
inactive: Potency [1] | Potency [2] | Potency [3] | Potency [4]

Nc1ccn([C@@H]2O[C@H](CO)[C@H](O)C2(F)F)c(=O)n1
active: Potency [2] 968 nM | Potency [3] 968 nM
inactive: Potency [1]

CCC(=C(c1ccc(O)cc1)c1ccc(OCCNC)cc1)c1ccccc1
active: Potency [1] 3430 nM | Potency [2] 3430 nM | Potency [3] 13700 nM

CC[C@H]1OC(=O)[C@H](C)C(=O)[C@H](C)[C@@H](O[C@H]2O[C@H](C)C[C@H](N(C)C)[C@@H]2O)[C@](C)(OC)C[C@@H](C)C(=O)[C@H](C)[C@H]2N(CCCCn3cnc(-c4cccnc4)c3)C(=O)O[C@]12C
inactive: Potency [1] | Potency [2] | Potency [3]

CC(=O)OC1CCC2(C)C(COc3ccc4ccc(=O)oc4c3)C(C)(O)CCC2C1(C)C (stereo not given)
inactive: Potency [1] | Potency [2] | Potency [3]

CC(C)(O)CC(=O)NCCn1ccc2ncnc(Nc3ccc(Oc4cccc(C(F)(F)F)c4)c(Cl)c3)c21
inactive: Potency [1] | Potency [2]
active: Potency [3] 769 nM

CN[C@@H]1CN(c2ccc3c(=O)c(C(=O)O)cn(-c4nccs4)c3n2)C[C@@H]1OC
active: Potency [2] 10600 nM | Potency [3] 15000 nM
inactive: Potency [1]

CCC(=C(CC)c1ccc(O)cc1)c1ccc(O)cc1
active: Potency [2] 15.3 nM | Potency [3] 13.7 nM
inactive: Potency [1]

O=C1NC(=O)C(=Cc2ccc3c(c2)OC(F)(F)O3)S1
inactive: Potency [1] | Potency [2]

CC(C)CCCCCCCCCCCCC(=O)NCC(=O)NC1C(O)C(O)C(Nc2ncnc3nc[nH]c23)OC1C(O)CO (stereo not given)
inactive: Potency [1] | Potency [2] | Potency [3] | Potency [4]

CON(C)C(=O)N1N=C(c2cc(F)ccc2F)S[C@]1(CCCN)c1ccccc1
inactive: Potency [1] | Potency [2] | Potency [3] | Potency [4]

CNC(=O)Nc1ccc(Cl)c(Cl)c1
inactive: Potency [1] | Potency [2]

O=C(/C=C/c1ccc(O)c(O)c1)c1ccc(O[C@@H]2O[C@H](CO)[C@@H](O)[C@H](O)[C@H]2O)c(O)c1O
inactive: Potency [1] | Potency [2]

O=C(C=Cc1ccc(O)cc1)c1ccc(O)cc1O
inactive: Potency [1] | Potency [2] | Potency [3]

CCS(=O)(=O)c1cccc(-c2cc(C(=O)NC3CCN(C)CC3)c(C)c3[nH]c4ncc(C)cc4c23)c1
active: Potency [1] 12200 nM | Potency [2] 6850 nM | Potency [3] 6110 nM

C[C@H]([C@@H](O)[C@@H](O)[C@@H](C)C(C)(C)C)[C@H]1CC[C@H]2C3CC[C@H]4C[C@H](OS(=O)(=O)O)[C@@H](OS(=O)(=O)O)C[C@]4(C)[C@H]3CC[C@]12C (stereo not given in full)
inactive: Potency [1] | Potency [2]

COc1ccc2c(=O)c(-c3ccccc3)c(C)oc2c1
inactive: Potency [1] | Potency [2] | Potency [3] | Potency [4]

CC(=O)[C@]1(O)Cc2c(O)c3c(c(O)c2[C@@H](O[C@H]2C[C@H](N)[C@@H](O)[C@H](C)O2)C1)C(=O)c1ccccc1C3=O
active: Potency [1] 10900 nM | Potency [2] 769 nM | Potency [3] 611 nM

CO[C@H]1/C=C\O[C@@]2(C)Oc3c(C)c(O)c4c(O)c(c5c(nc6cc(C)ccn65)c4c3C2=O)NC(=O)C(C)=CC=C[C@H](C)[C@H](O)[C@@H](C)[C@@H](O)[C@@H](C)[C@H](OC(C)=O)[C@H]1C
inactive: Potency [1] | Potency [2] | Potency [3] | Potency [4]

O=C(O)C[C@H](O)C[C@H](O)C=Cc1c(C2CC2)nc2ccccc2c1-c1ccc(F)cc1
active: Potency [2] 24300 nM
inactive: Potency [1]

CCCCCCC[C@@H](C/C=C/CCC(=O)N(C)C/C(=C/Cl)C/C(=C\C(=O)N1C[C@H](O)CC1=O)OC)OC
inactive: Potency [1] | Potency [2] | Potency [3]

COc1cccc(-c2ccc(NC(=O)C3=C(C(=O)O)CCC3)c(F)c2)c1
inactive: Potency [1] | Potency [2] | Potency [3]

COC(/C(C)=C/C=C/C(C)=C/c1coc(C)n1)C(C)C1CC(O)C2(C)OC2C=CC(C)C2CC(CC(=O)O2)CC2OC2C(=O)O1 (stereo not given)
inactive: Potency [1] | Potency [2]

CCCCCCCCCCOC(C)=O
inactive: Potency [1] | Potency [2] | Potency [3] | Potency [4]

C=C(C)C(Cc1c(OC)ccc(C(=O)/C=C/c2ccc(O)cc2)c1O)OO (stereo not given)
inactive: Potency [1] | Potency [2] | Potency [3]

COc1cc(OC)c2c(=O)cc(-c3ccccc3)oc2c1
inactive: Potency [1] | Potency [2] | Potency [3]

COC(=O)c1ccc2c(c1)C(NC(C)=O)CCc1cc(OC)c(OC)c(OC)c1-2 (stereo not given)
inactive: Potency [1] | Potency [2]

COC(=O)c1ccc(N2CC3CNC(=O)C2(C(=O)OC)N3C)cc1 (stereo not given)
inactive: Potency [1] | Potency [2] | Potency [3] | Potency [4]

Nc1[nH]c(=O)nc2c1ncn2C1OC(CO)C(O)C1O (stereo not given)
inactive: Potency [1] | Potency [2] | Potency [3] | Potency [4]

O=C(O)Cn1ccnc1
inactive: Potency [1] | Potency [2] | Potency [3] | Potency [4]

C/C=C(\C)C(=O)O[C@H](c1cc2ccc(=O)oc2cc1OC)[C@@H](O)C(C)(C)O
inactive: Potency [1] | Potency [2] | Potency [3] | Potency [4]

C[C@]12O[C@H](C[C@@]1(O)C(=O)O)n1c3ccccc3c3c4c(c5c6ccccc6n2c5c31)CNC4=O
inactive: activity change, negative = inhibition [1] -19.8% [at 5.82 µM] | activity change, negative = reduced viability [2] -37.8% [at 5.82 µM] | activity change, negative = lower viability [3] 6.16% [at 5.82 µM] | activity change, negative = inhibition [4] 25.9% [at 5.82 µM]

CC(=O)N1CCN(c2ccc(OCc3nn(C)c(C)c3-c3cccc4c(CCCOc5cc(C)c(Cl)c(C)c5)c(C(=O)O)n(Cc5cccnc5)c34)cc2)CC1
inactive: Potency [1] | Potency [2] | Potency [3] | Potency [4]

CCCCCCCCCOC(C)=O
inactive: Potency [1] | Potency [2] | Potency [3] | Potency [4]

Cc1c(O)c2c(c(C(=O)/C=C/c3ccccc3)c1O)OC(C)(C)C=C2
inactive: Potency [1] | Potency [2] | Potency [3] | Potency [4]

CC(=NNC(=S)N1CCC1)c1ccccn1
active: Potency [1] 27.3 nM | Potency [2] 43.2 nM | Potency [3] 38.5 nM | Potency [4] 24.3 nM

CCN1CCN(C(=O)N[C@H](C(=O)N[C@@H]2C(=O)N3C(C(=O)O)=C(CSc4nnnn4C)CS[C@@H]23)c2ccc(O)cc2)C(=O)C1=O
inactive: Potency [1] | Potency [2] | Potency [3] | Potency [4]

CC1(C)OC(=O)C=C[C@]2(C)[C@H]3CC[C@@]4(C)[C@H](c5ccoc5)OC(=O)[C@H]5O[C@]54[C@]3(C)C(=O)C[C@@H]12
inactive: Potency [1] | Potency [2] | Potency [3] | Potency [4]

O=C1NC(=S)NC1=Cc1ccc(O)cc1
inactive: Potency [1] | Potency [2] | Potency [3] | Potency [4]

CC(C)c1ccc(C=O)cc1
inactive: Potency [1] | Potency [2] | Potency [3] | Potency [4]

CCCCC(C=O)NC(=O)C(CC(C)C)NC(=O)OCc1ccccc1 (stereo not given)
inactive: Potency [1] | Potency [2] | Potency [3] | Potency [4]

COC(=O)c1ccc(OC)cc1
inactive: Potency [1] | Potency [2] | Potency [3] | Potency [4]

CCc1ccc(O)c(OC)c1
inactive: Potency [1] | Potency [2] | Potency [3] | Potency [4]

O=C1NC(=O)C(Cc2ccc(O)cc2)N1 (stereo not given)
inactive: Potency [1] | Potency [2] | Potency [3] | Potency [4]

COc1cc2c(OC(C)=O)c3c(c(-c4ccc5c(c4)OCO5)c2cc1OC)C(=O)OC3
inactive: Potency [1] | Potency [2] | Potency [3] | Potency [4]

CC1(C)C[C@H]2C3=CCC4[C@@]5(C)CC[C@H](O)[C@](C)(CO)C5CC[C@@]4(C)[C@]3(C)C[C@@H](O)[C@@]2(CO)[C@@H](O)[C@@H]1O (stereo not given in full)
inactive: Potency [1] | Potency [2] | Potency [3] | Potency [4]

COc1ccc(C=CC(=O)c2ccc(OC)c(OC)c2O)cc1OC
inactive: Potency [1] | Potency [2] | Potency [3] | Potency [4]

Oc1cc(O)cc(C=Cc2ccc(O)c(O)c2)c1
inactive: Potency [1] | Potency [2] | Potency [3] | Potency [4]

COCCOCCOCCOCCOC
inactive: Potency [1] | Potency [2] | Potency [3] | Potency [4]

CC(COc1ccc(/C=C/c2ccccc2)cc1)[N+](C)(C)C (stereo not given)
inactive: Potency [1] | Potency [2] | Potency [3] | Potency [4]

CC(C)c1cccc(O)c1
inactive: Potency [1] | Potency [2] | Potency [3] | Potency [4]

O=C[C@H](O)[C@@H](O)[C@H](O[C@H]1O[C@H](CO)[C@@H](O[C@H]2O[C@H](CO)[C@@H](O)[C@H](O)[C@H]2O)[C@H](O)[C@H]1O)[C@H](O)CO
inactive: Potency [1] | Potency [2] | Potency [3] | Potency [4]

CC(O)[C@H]1CC[C@H]2[C@@H]3CC[C@H]4C[C@@H](O)CC[C@]4(C)[C@H]3C(=O)C[C@]12C (stereo not given in full)
inactive: Potency [1] | Potency [2] | Potency [3] | Potency [4]

COC(=O)c1cc(O)cc(OC)c1C(=O)c1c(O)cc(C)cc1O
inactive: Potency [1] | Potency [2] | Potency [3] | Potency [4]

CC(C)(O)C1CC[C@@](C)([C@@H]2CC[C@]3(C)[C@H]2[C@H](O)CC2[C@@]4(C)CCC(O)C(C)(C)C4C(OC4OC(CO)C(O)C(O)C4O[C@@H]4OCC(O)C(O)C4O)C[C@]23C)O1 (stereo not given in full)
inactive: Potency [1] | Potency [2] | Potency [3] | Potency [4]

CCOC(=O)c1ccccc1
inactive: Potency [1] | Potency [2] | Potency [3] | Potency [4]

CC(C)CC(=O)[C@@H](O)Cc1ccc(O)cc1
inactive: Potency [1] | Potency [2] | Potency [3] | Potency [4]

CNCCO
inactive: Potency [1] | Potency [2] | Potency [3] | Potency [4]

COc1cc(O)c2c(=O)c3c(O)ccc(O)c3oc2c1
inactive: Potency [1] | Potency [2] | Potency [3] | Potency [4]

CC1(C)C2CC[C@]3(C)C(CC=C4[C@@H]5C[C@@](C)(CO)[C@@H]6C[C@@]5(CC[C@]43C)C(=O)O6)[C@@]2(C)CC[C@@H]1O (stereo not given in full)
inactive: Potency [1] | Potency [2] | Potency [3] | Potency [4]

COc1ccc([C@H]2c3cc(OC)c(OC)cc3C[C@@H](C)[C@@H]2C)cc1OC
inactive: Potency [1] | Potency [2] | Potency [3] | Potency [4]

CCCC/C=C/CCCCO
inactive: Potency [1] | Potency [2] | Potency [3] | Potency [4]

Reference: PubChem BioAssay (NCATS)
